The source made the active and inactive calls. The rule behind the calls is not given here.
target: Pantothenate synthetase (Mycobacterium tuberculosis (strain ATCC 25618 / H37Rv)) (UniProt P9WIL5); test: Coupled enzyme confirmation of inhibitors against recombinant Mtb PanC (AID 375); details: coupled enzyme assay; at 10 µM, hits give high values;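 note: 0% = full reaction with vehicle and 100% = no enzyme background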
Sequence (P9WIL5 whole entry, looked up): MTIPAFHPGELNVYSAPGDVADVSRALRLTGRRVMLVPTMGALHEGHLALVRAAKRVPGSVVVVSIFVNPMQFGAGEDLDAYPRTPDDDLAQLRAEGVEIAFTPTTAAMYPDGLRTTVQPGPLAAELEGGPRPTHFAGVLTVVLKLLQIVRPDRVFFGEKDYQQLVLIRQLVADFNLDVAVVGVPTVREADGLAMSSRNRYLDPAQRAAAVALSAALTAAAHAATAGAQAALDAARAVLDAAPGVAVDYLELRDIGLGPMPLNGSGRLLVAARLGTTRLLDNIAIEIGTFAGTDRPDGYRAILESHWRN

Structure (SMILES)	inhibition
Cc1cc(C(F)(F)F)nn1Cc1ccc(C(=O)NCc2ccco2)o1	0% (inactive)
CCSc1nnc(NC(=O)c2cc(C)oc2C)s1	11% (inactive)
CC(C(=O)NCCCN1CCOCC1)n1cccc1C(=O)c1ccccc1 (stereo not given)	0% (inactive)
CCCCn1nnc(NC(=O)c2cc3ccccc3o2)n1	0% (inactive)
CCOc1ccc(NC(=O)C2CC(=O)N(C(C)C)C2)cc1 (stereo not given)	2% (inactive)
O=C(c1ccc(-c2ccccc2)cc1)N1CCN(c2ncccn2)CC1	8% (inactive)
CC(C)N(Cc1nc(-c2ccccc2)no1)C(=O)CCCN1C(=O)c2ccccc2C1=O	9% (inactive)
CC(C)(C)c1ccc(O)c(N)c1	2% (inactive)
CCCCC(CC)Cn1c2nc3ccccc3nc2c2c(=N)oc(C)nc21 (stereo not given)	7% (inactive)
CC(C)[C@H](NC(=O)OC(C)(C)C)c1nnc(SCc2cccc(F)c2)o1	1% (inactive)
CC(=O)N1C(=O)C2(C(C#N)=C(N)Oc3cc(C)oc(=O)c32)c2ccccc21 (stereo not given)	0% (inactive)
O=c1c2ccccc2[nH]c(=S)n1CCN1CCC(=C(c2ccc(F)cc2)c2ccc(F)cc2)CC1	4% (inactive)
CCCn1c(NCc2cc(C)ccc2O)nc2ccccc21	0% (inactive)
O=C(CSc1nnc(-c2ccco2)n1CC1CCCO1)N1CCCCC1 (stereo not given)	0% (inactive)
CCOc1ccc(C2C=C(c3ccc(F)cc3)Nc3ncnn32)cc1 (stereo not given)	9% (inactive)
COc1ccc(C2CC(c3cccs3)n3nc(N)nc3N2)cc1 (stereo not given)	0% (inactive)
Cc1oc2c(c1C(=O)NCc1ccccc1)CCCC2	0% (inactive)
CCCCn1c(SCC(=O)N2CC(=O)Nc3ccccc32)nnc1-c1ccoc1C	3% (inactive)
CC(C)NC(=O)c1ccccc1NC(=O)c1ccccc1N(C)S(C)(=O)=O	4% (inactive)
CCOc1cc(N2CCOCC2)c(OCC)cc1NC(=O)CSc1cccc[n+]1[O-]	3% (inactive)

Structure (SMILES)	inhibition
Cc1cc2c(cc(C(=O)NCc3cccnc3)n2Cc2ccc(Cl)cc2)o1	4% (inactive)
CCNC(=O)CC1C(=O)N(c2ccc(F)cc2)C(=O)N1CCC(C)C (stereo not given)	0% (inactive)
Cc1nn(Cc2ccccc2Cl)c(C)c1NC(=O)C1C2CCC(O2)C1C(=O)O (stereo not given)	1% (inactive)
COc1ccc(NC(=O)CC2CCCCC2)cc1OC	4% (inactive)
COc1ncnc2c1N=C1CC(C)(C)CC(N)=C1S2	0% (inactive)
CN=C(Nc1ccc2c(c1)OCO2)SC1CC(=O)N(c2ccccc2)C1=O (stereo not given)	0% (inactive)
CSc1ncc(Cl)c(C(=O)Nc2ccc(S(=O)(=O)N3CCOCC3)cc2)n1	0% (inactive)
CC(=O)/C(C[N+]1(C)CCCCC1)=N\O	3% (inactive)
CCOC(=O)c1c(C)oc2ccc(NS(=O)(=O)c3ccc4c5c(cccc35)C(=O)N4)cc12	3% (inactive)
COCCn1nnnc1C(C(C)C)N1CCN(C(=O)c2ccco2)CC1 (stereo not given)	0% (inactive)
COc1ccccc1-n1cnc(N)c1C(C)=O	0% (inactive)
Nc1nnc(-c2ccccc2)c(-c2ccccc2)n1	0% (inactive)
Cc1cc(NC(=O)CN2CCC(O)(c3cccc(F)c3)CC2)no1	0% (inactive)
CCCNc1nc2c(c(=O)n(C)c(=O)n2C)n1Cc1cccc(C)c1	0% (inactive)
COc1ccccc1C1/C(=C(/O)c2ccccc2)C(=O)C(=O)N1CC(C)C (stereo not given)	0% (inactive)
CCCN(CCC)C(=O)c1c(C)[nH]c(C(=O)OCC)c1C	0% (inactive)
CCOC(=O)c1[nH]c(C)c(C(=O)Nc2ccc(C)c(Cl)c2)c1C	9% (inactive)
CCOC(=O)Cn1c(CN(C)Cc2ccccc2)nc2c1c(=O)n(C)c(=O)n2C	5% (inactive)
CC(=O)c1c(C)[nH]c(C(=O)Nc2c(C)n(C)n(-c3ccccc3)c2=O)c1C	7% (inactive)
CCN(CC)c1ccc2c(c1)C(=O)N(C)C2=O	7% (inactive)

From PubChem BioAssay
